Over roughly 1,100 compounds, “Wnt reporter firefly/Renilla luciferase ratio relative to plate median” has its median near 1.1; the highest 2% begin near 1.6. What follows is part of a selection rich in the highest values, with near analogues and random picks from the rest.
Tested on: HEK293T (UBE3A T485A transfected, BAR Wnt reporter)
Test: Wnt reporter firefly/Renilla luciferase ratio relative to plate median (fold (linear ratio)); higher = more Wnt/beta-catenin reporter activation
Settings: 24 h
In short: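 HEK293T cells were seeded at 4500 cells/well in white 384-well plates and grown in DMEM with 10% FBS at 37°C and 5% CO2. The cells were transfected using Fugene 6 with a BAR firefly luciferase Wnt reporter, TK-Renilla and an expression plasmid, and four hours later robots added the chemicals at 0.01–100 uM for 24 h before a Dual-Glo luciferase readout. Wnt activity was taken as the firefly/Renilla ratio and cell health as raw Renilla, each median-centred per plate. Values are averages of four biological replicates.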

| Compound | Wnt reporter firefly/Renilla luciferase ratio (concentration: 0.01 uM) | Wnt reporter firefly/Renilla luciferase ratio (concentration: 0.1 uM) | Wnt reporter firefly/Renilla luciferase ratio (concentration: 1 uM) | Wnt reporter firefly/Renilla luciferase ratio (concentration: 10 uM) | Wnt reporter firefly/Renilla luciferase ratio (concentration: 100 uM) |
| --- | --- | --- | --- | --- | --- |
| CC(C)CCCCCCCOC(=O)c1ccccc1C(=O)OCCCCCCCC(C)C |  | 0.955 | 1.04 | 1.1 | 1.9 |
| CCOP(=O)(NC(C)C)Oc1ccc(SC)c(C)c1 (stereo unspecified) [Fenamiphos] | 0.946 | 0.758 | 0.93 | 0.83 | 0.243 |
| Clc1ccc(Cl)cc1 [1,4-Dichlorobenzene] |  | 1.45 | 0.934 | 1.1 | 1.39 |
| CNC(=O)CSP(=S)(OC)OC [Dimethoate] | 0.95 | 0.993 | 1.02 | 1.02 | 1.1 |
| CC(C)(C)OOC(=O)c1ccccc1 [tert-Butyl perbenzoate] |  | 1.06 | 0.994 | 1.24 | 0.688 |
| CN(C)C(=O)Cl [Dimethylcarbamoyl chloride] |  | 0.982 | 1.32 | 1.35 | 1.31 |
| CN1C2CC(OC(=O)C(CO)c3ccccc3)CC1C1OC12 (stereo unspecified) [Scopolamine] | 1.61 | 1.56 | 1.15 | 1.24 | 1.26 |
| CCON=C(CC)C1=C(O)CC(c2c(C)cc(C)cc2C)CC1=O (stereo unspecified) [Tralkoxydim] | 1.14 | 1.54 | 1.03 | 1.05 | 0.67 |
| O=S(=O)([O-])C(F)(F)C(F)(F)C(F)(F)C(F)(F)C(F)(F)C(F)(F)C(F)(F)C(F)(F)F.[K+] |  | 1.12 | 1.24 | 1.39 | 0.833 |
| COP(=O)(OC)SCn1c(=O)oc2cc(Cl)cnc21 [Azamethiphos] | 0.825 | 1.28 | 0.979 | 0.625 | 0.373 |
| COC(=O)C(C)Oc1ccc(Oc2ccc(Cl)cc2Cl)cc1 (stereo unspecified) [Diclofop-methyl] | 1.1 | 1.28 | 1.98 | 1.27 | 1.29 |
| Nc1ccc(-c2ccc(N)cc2)cc1 [Benzidine] |  | 1.22 | 1.11 | 1.23 | 0.579 |
| Nc1ccc(Cl)cc1N [4-Chloro-1,2-diaminobenzene] |  | 1.1 | 1.03 | 0.852 |  |
| CCCCN(CCCC)SN(C)C(=O)Oc1cccc2c1OC(C)(C)C2 [Carbosulfan] |  | 1.07 | 1.13 | 1.07 | 1.28 |
| CCC(=O)Nc1ccc(Cl)c(Cl)c1 [Propanil] | 1.31 | 1.71 | 0.955 | 1.25 | 0.294 |
| CCc1cccc(CC)c1N(COC)C(=O)CCl [Alachlor] | 0.923 | 0.977 | 0.938 | 0.799 | 0.366 |
| CCCCC(CC)COC(=O)c1ccccc1C(=O)OCC(CC)CCCC (stereo unspecified) [Di(2-ethylhexyl) phthalate] | 0.948 | 0.902 | 1.01 | 1.09 | 0.42 |
| CCCCCCCc1ccc(O)cc1 [4-Heptylphenol] |  | 0.655 | 0.978 | 1.2 | 1.01 |
| CC(C)Oc1cccc(NC(=O)c2ccccc2C(F)(F)F)c1 [Flutolanil] | 0.682 | 0.79 | 1.01 | 0.768 | 0.559 |
| N#CC(Br)(Br)C(N)=O [2,2-Dibromo-3-nitrilopropionamide] |  | 1.26 | 1.24 | 1.3 | 1.23 |
| Clc1ccc(Cl)c(Cl)c1 [1,2,4-Trichlorobenzene] |  | 0.911 | 0.886 | 1.04 | 1.57 |

| Compound | Wnt reporter firefly/Renilla luciferase ratio (concentration: 0.01 uM) | Wnt reporter firefly/Renilla luciferase ratio (concentration: 0.1 uM) | Wnt reporter firefly/Renilla luciferase ratio (concentration: 1 uM) | Wnt reporter firefly/Renilla luciferase ratio (concentration: 10 uM) | Wnt reporter firefly/Renilla luciferase ratio (concentration: 100 uM) |
| --- | --- | --- | --- | --- | --- |
| CCNc1nc(Cl)nc(NC(C)C)n1 [Atrazine] | 1.45 | 1.38 | 1.15 | 1.29 | 1.18 |
| COP(=S)(OC)Oc1ccc(SC)c(C)c1 [Fenthion] | 1.02 | 0.993 | 1.04 | 1.08 | 0.984 |
| CNC(=O)ON=C(SC)C(=O)N(C)C [Oxamyl] | 1.55 | 1.22 | 1.11 | 1.43 | 0.291 |
| COP(=O)(OC)O/C(C)=C/C(=O)N(C)C [Dicrotophos] | 1.29 | 1.12 | 1.1 | 0.957 | 1.09 |
| c1ccc(NNc2ccccc2)cc1 [1,2-Diphenylhydrazine] |  | 1.25 | 1.04 | 1.19 | 1.27 |
| O=P(O)(O)CCCl [Ethephon] | 0.756 | 1.23 | 1.18 | 0.988 | 1.19 |
| O=C(O)C(F)(F)C(F)(F)C(F)(F)C(F)(F)C(F)(F)F |  | 1.16 | 1.48 | 1.38 | 2.14 |
| COP(=S)(OC)SCN1C(=O)c2ccccc2C1=O [Phosmet] |  | 1.07 | 0.925 | 1.47 | 1.65 |
| CCN(CC)N=O [N-Nitrosodiethylamine] |  | 1.12 | 1.13 | 1.27 | 1.82 |
| COc1cnc(OC)n2nc(NS(=O)(=O)c3c(OCC(F)F)cccc3C(F)(F)F)nc12 [Penoxsulam] | 1.12 | 1.09 | 1.29 | 1.38 | 1.75 |
| CCN(CC)CCO [N,N-Diethylethanolamine] |  | 1.01 | 1.07 | 0.956 | 1.44 |
| CCCCC(CC)COC(=O)c1ccccc1C(=O)O (stereo unspecified) | 1.04 | 0.861 | 1.04 | 0.979 | 0.821 |
| C#CCC1=C(C)C(OC(=O)C2C(C=C(C)C)C2(C)C)CC1=O (stereo unspecified) [Prallethrin] | 0.931 | 0.996 | 1.04 | 1.05 | 0.276 |
| CON(C)C(=O)Nc1ccc(Cl)c(Cl)c1 [Linuron] | 1.1 | 0.829 | 1.11 | 1.17 | 0.524 |
| CCCCCCCCCCCCCN1CC(C)OC(C)C1 (stereo unspecified) [Tridemorph] |  | 1.09 | 1.23 | 1.04 | 1.05 |
| CCOP(=S)(OCC)Oc1cc(C)nc(C(C)C)n1 [Diazinon] | 0.789 | 0.815 | 1.01 | 1.25 | 1.14 |
| Nc1c(Cl)c(Cl)nc(C(=O)O)c1Cl [Picloram] | 0.972 | 1.47 | 1 | 1.13 | 1.28 |
| CC(Oc1cccc(Cl)c1)C(=O)O (stereo unspecified) [Cloprop] | 1.31 | 1.51 | 1.12 | 1.28 | 1.45 |
| CCCCCCCCCC(CC)c1ccc(S(=O)(=O)O)cc1.OCCN(CCO)CCO (stereo unspecified) [Dodecylbenzene sulfonate triethanolamine(1:1)] |  | 1.13 | 1.29 | 1.13 | 1.01 |
| CC(C)Nc1nc(Cl)nc(NC(C)C)n1 [Propazine] | 1.55 | 1.1 | 1.01 | 1.03 | 1.11 |
| C/C(=N\C#N)N(C)Cc1ccc(Cl)nc1 [Acetamiprid] | 1.26 | 0.96 | 0.904 | 1.08 | 1.18 |

| Compound | Wnt reporter firefly/Renilla luciferase ratio (concentration: 0.01 uM) | Wnt reporter firefly/Renilla luciferase ratio (concentration: 0.1 uM) | Wnt reporter firefly/Renilla luciferase ratio (concentration: 1 uM) | Wnt reporter firefly/Renilla luciferase ratio (concentration: 10 uM) | Wnt reporter firefly/Renilla luciferase ratio (concentration: 100 uM) |
| --- | --- | --- | --- | --- | --- |
| Cc1ccc(N)c(N)c1 [3,4-Diaminotoluene] |  | 1.18 | 1.26 | 1.2 |  |
| Oc1ccccc1Cl [2-Chlorophenol] |  | 0.951 | 0.944 | 1.24 | 1.52 |
| CCCC1COC(Cn2cncn2)(c2ccc(Cl)cc2Cl)O1 (stereo unspecified) [Propiconazole] | 0.957 | 1.03 | 1.17 | 0.78 |  |
| O=C(O)CNCP(=O)(O)O [Glyphosate] | 1.29 | 1.38 | 1.39 | 1.04 | 1.75 |
| CCc1nn(C)c(C(=O)NCc2ccc(C(C)(C)C)cc2)c1Cl [Tebufenpyrad] | 0.583 | 0.632 | 0.279 | 0.218 | 0.51 |
| Clc1ccccc1Cl [1,2-Dichlorobenzene] |  | 0.904 | 1.01 | 0.88 | 1.62 |
| CCC(C)c1cc([N+](=O)[O-])cc([N+](=O)[O-])c1O (stereo unspecified) [Dinoseb] |  | 0.797 | 0.806 | 0.929 |  |
| CCCC(=NOCC)C1=C(O)CC(CC(C)SCC)CC1=O (stereo unspecified) [Sethoxydim] | 1.27 | 1.07 | 1.15 | 1.2 | 0.758 |
| Oc1cc(Cl)c(Cl)cc1Cl [2,4,5-Trichlorophenol] |  | 1.12 | 0.917 | 0.962 |  |
| O=C(O)C(F)(F)C(F)(F)C(F)(F)C(F)(F)C(F)(F)C(F)(F)F [Perfluoroheptanoic acid] |  | 0.82 | 1.02 | 0.932 | 0.483 |
| O=C(O)C(F)(F)C(F)(F)C(F)(F)C(F)(F)C(F)(F)C(F)(F)C(F)(F)F | 1.29 | 1.71 | 1.19 | 1.41 | 1.46 |
| CCCCCCOC(=O)c1ccccc1C(=O)OCCCCCC [Dihexyl phthalate] |  | 1.05 | 0.965 | 1.29 | 0.728 |
| O=C(O)C(F)(F)C(F)(F)C(F)(F)C(F)(F)C(F)(F)C(F)(F)C(F)(F)C(F)(F)C(F)(F)C(F)(F)F [Perfluoroundecanoic acid] |  | 1.11 | 0.936 | 0.954 | 0.68 |
| Oc1ccc(Cl)cc1Cc1ccccc1 [Clorophene] | 0.901 | 1.05 | 1.07 | 0.943 |  |
| CCOP(=O)(SC(C)CC)N1CCSC1=O (stereo unspecified) [Fosthiazate] | 0.839 | 0.761 | 0.922 | 1.5 | 0.772 |
| O=C(O)C(F)(F)C(F)(F)C(F)(F)C(F)(F)C(F)(F)C(F)(F)C(F)(F)C(F)(F)C(F)(F)F |  | 0.93 | 1.14 | 1.04 | 1.19 |
| CCCN(CCC)N=O [N-Nitrosodipropylamine] |  | 1.18 | 0.939 | 1.15 | 1.06 |
| CCNC(=O)NC(=O)/C(C#N)=N/OC [Cymoxanil] | 1.42 | 1.34 | 1.15 | 1.29 | 1.1 |
| CC1(C)C(C=C(Cl)Cl)C1C(=O)OCc1cccc(Oc2ccccc2)c1 (stereo unspecified) [Permethrin] | 0.82 | 0.873 | 1.11 | 1.19 | 0.865 |
| Nc1nc(N)nc(NC2CC2)n1 [Cyromazine] | 1.01 | 1.18 | 0.955 | 1.02 | 1.22 |
| O=C(O)c1nc(Cl)ccc1Cl [Clopyralid] | 1.17 | 1.81 | 1.02 | 0.988 | 1.12 |

Reference: the supplement of paper PMC9254222
